The source of these data is ChEMBL document CHEMBL4513216, “Probing the Open Global Health Chemical Diversity Library for Multistage-Active Starting Points for Next-Generation Antimalarials” (ACS Infect Dis, 2020).

SMILES strings stand for the structures. Among all 68,000 compounds or so, about 2,700 (4%) showed an effect of 50% or more. What follows is part of a selection rich in strong results, with near analogues and random picks from the rest.

The assay has as its system Plasmodium berghei. Briefly: Screen against P. berghei liver stage (PbLuc), transformed with Luciferase, at 2uM. The class given is functional, HepG2. To be noted: tested at 2 uM.
On to `COc1ccc(C[C@H]2CN(C(=O)c3ccn(C)n3)CC[C@H]2OC)cc1`, for which the INHIBITION is 15.57%.

Consider `c1cncc(CNCCc2cccs2)c1`, for which the INHIBITION is on record as -10.44%.

Turning to `COCCn1cncc1-c1nc2c([nH]1)CC(C)(C)CNC2=O`, the INHIBITION was 8.54%.

As to `CN(C)C(=O)CNC(=O)c1nc(C2CC2)n(-c2ccccc2Cl)n1`, the INHIBITION is recorded as 65.76%.

Consider `CNCC[C@H]1CC(C)(C)Oc2ccc(C)cc21`, for which the INHIBITION is -7.01%.

Turning to `Cc1ccc(C)c(NC(=O)Cn2nc(C)c(C#N)c2N)c1`, the INHIBITION was -15.17%.

Consider `COC(=O)c1ccc(NCc2csc(C)n2)cc1Cl`, for which the INHIBITION is listed as -37.11%.

Consider `Cc1ccc(C(C(=O)N(C)CCc2cn[nH]c2)N(C)C)cc1` (stereo not given), for which the INHIBITION turned out to be 69.67%.

As to `COCCN(C)C(=O)c1ccc2onc(-c3coc(C)n3)c2c1`, the INHIBITION is 32.04%.

As for `Cc1nc(CSCCC(=O)Nc2cccc(N3CCNC3=O)c2)cs1`, the INHIBITION came out at 54.82%.

Regarding `Cc1nccn1-c1ccccc1CNC(=O)c1cn(CCN)nn1`, the INHIBITION is recorded as -27.6%.

As for `Cc1cc(N2CCN(Cc3ccsc3)C(CCO)C2)nc(N)n1` (stereo not given), the INHIBITION came out at 34%.

For the molecule `COc1ccc(CN2CCO[C@H]3[C@H](Oc4ccccn4)CC[C@@H]32)cc1`, the INHIBITION came to -0.68%.

On to `CCc1nc(-c2ccc(NC(=O)N3CCCC3)cc2)no1`, for which the INHIBITION stood at -75.24%.

As to `O=C(NC1CC1)c1cnc(-c2noc3cc(N4CCCCC4)ccc23)s1`, the INHIBITION is 18.11%.

Turning to `CN(Cc1cnccn1)CC1CCOc2ccccc2C1` (stereo not given), the INHIBITION is listed as 20.76%.

Regarding `CCCN(C)S(=O)(=O)N1CCCC1c1ccco1` (stereo not given), the INHIBITION came out at -3.57%.

As for `CN(CCc1ccccn1)c1cc(N2CCCCC2)ncn1`, the INHIBITION is reported as 26.74%.

For the molecule `CC(C)(C)c1cnc(CN2CCC(CN3CCOCC3)CC2)o1`, the INHIBITION was -10.87%.

Consider `COc1c(C2CCCN2C(=O)c2cc(C)on2)c(C)nn1C` (stereo not given), for which the INHIBITION was found to be 51.94%.

As for `CC(C)CC(C#N)NC(=O)COC1CCCCC1` (stereo not given), the INHIBITION was determined as 30.23%.

For the molecule `CN(C)CC(c1ccccc1)N(C)C(=O)c1cccc(NCC(=O)O)c1` (stereo not given), the INHIBITION is listed as 8.26%.

Regarding `Cc1ccc(S(=O)(=O)NC(=O)C2(c3ccccc3)CCC2)c(C)c1`, the INHIBITION stood at 53.81%.

On to `COc1ccc(F)cc1CN1CCCC(c2cc(C(N)=O)[nH]n2)C1` (stereo not given), for which the INHIBITION was 30.91%.

On to `O=C(Cn1cnnn1)NCC1(O)CCCc2ccccc21` (stereo not given), for which the INHIBITION was determined as -4.62%.

On to `CN(C)CC1CN(c2ncnc3ccsc23)CCO1` (stereo not given), for which the INHIBITION is given as 44.6%.

Turning to `O=C1CCN(C(=O)C2(c3ccc(F)cc3)CCCCC2)CCN1`, the INHIBITION is reported as -41.64%.

With `O=C(O)c1ccnc(-c2ccnc(COc3ccccc3Cl)n2)c1`, the INHIBITION is 17.2%.

For the molecule `Cc1ccccc1[C@@H]1CN(Cc2nc3ncccn3n2)C[C@H]1C(=O)O`, the INHIBITION was -18.59%.

`CC(C)C(=O)NS(=O)(=O)c1ccc(F)c(C(F)(F)F)c1`: the INHIBITION is on record as 18.82%.

`O=C(c1ccccc1O)N1CCN(C(=O)C2CCC2)CC1`: the INHIBITION is given as 51.31%.

On to `O=C(NCc1ccco1)[C@H]1C[C@@H]2CCN(c3cccc(F)c3)C[C@H]2O1`, for which the INHIBITION came to 45.28%.

Consider `O=C(CCCOCc1ccccc1)N1CCCC1c1ccccn1` (stereo not given), for which the INHIBITION is 28.51%.

As to `CC(C)=CCCN1CCN(C)C2(CCC(=O)N(C)CC2)C1` (stereo not given), the INHIBITION is recorded as 77.56%.

On to `COCCNC(=O)N1CC(Cc2ccccc2F)C1`, for which the INHIBITION is -41.64%.

As to `Cc1ccc(CN2CC[C@@H]3O[C@@H](C(=O)N4CCN(C)CC4)C[C@@H]32)cc1`, the INHIBITION was found to be 41.55%.

`CC(C)CCN1C[C@@H]2C[C@H](C(=O)Nc3cccnc3)[C@H](C1)O2`: the INHIBITION was 26.76%.

Take `CCc1cnc(CN(C)C2CCN(CCc3cccs3)C2)o1` (stereo not given): the INHIBITION came to 66.97%.

With `CCOc1ccc(Br)cc1-c1cc(N)[nH]n1`, the INHIBITION was 9.66%.

On to `CC(C(=O)N1CCC(Nc2cccnn2)CC1)n1cccn1` (stereo not given), for which the INHIBITION was 9.17%.

As for `COCCC(=O)NCCn1nc(C2CCNC2)c2cccnc21` (stereo not given), the INHIBITION worked out at 49.9%.

Regarding `Cc1ccc2oc(=O)n(CC(=O)N3CCC4(CC3)CN(C)C(=O)O4)c2c1`, the INHIBITION was -55.13%.

With `Fc1ccc(-c2n[nH]cc2CNCCn2cccn2)cc1`, the INHIBITION is 11.01%.

As to `O=C(c1cn(CC(=O)N2CCCCCC2)c2ccccc12)C1CC1`, the INHIBITION was -45.95%.

Take `COC[C@@]12CCC[C@@H]1CN(C(=O)Cc1ccco1)C2`: the INHIBITION came out at 53.08%.

Regarding `O=S(=O)(C1CC1)N1C[C@H]2CCC[C@@]2(COc2ccccn2)C1`, the INHIBITION is reported as -3.87%.

As to `CCn1ncc2c1CCCC2NCc1ccc(OC)c(C)c1` (stereo not given), the INHIBITION was 27.55%.

As for `CO[C@@H]1CO[C@@]2(CCCN(Cc3nc(C)cs3)C2)C1`, the INHIBITION is -61.54%.

As for `c1ccc(OC2CCCC2)c(CNC2CCc3ncnn3C2)c1` (stereo not given), the INHIBITION is on record as -12.48%.

Take `CC(C)c1nc(C2CCCN(C(=O)Cn3ccccc3=O)C2)no1` (stereo not given): the INHIBITION is given as 40.88%.

As for `C=C(C)CN(CC)Cc1nc(C)no1`, the INHIBITION is listed as -12.44%.

`Cc1ccc(CN2CCOC3(CCN(C(=O)C4CCOC4)CC3)C2)cc1` (stereo not given): the INHIBITION is given as 69.37%.

Take `O=C(NCCCO)Nc1cnc2cc(Cl)ccc2c1O`: the INHIBITION is given as 47.4%.

Take `Clc1cnccc1N1CCC(OC2CCOCC2)CC1`: the INHIBITION stood at -76.37%.

In the case of `CC(C)n1nc2c(cc1=O)CN(CCOc1ccc(C#N)cc1)CC2`, the INHIBITION was 9.8%.

Regarding `CN1C(=O)[C@@H]2CC[C@H]1CN(C(=O)Nc1cccc3ccccc13)C2`, the INHIBITION is recorded as -110.62%.

As to `FC(F)(F)c1cccc(OC2CCN(Cc3c[nH]cn3)CC2)c1`, the INHIBITION was -6.65%.

On to `O=C(CCCc1nc(C2CC2)no1)N1CCCC(c2ccn[nH]2)C1` (stereo not given), for which the INHIBITION is listed as 41.84%.

Regarding `Cc1ncc(CN2CCOC(CNc3cccnn3)C2)s1` (stereo not given), the INHIBITION is reported as 58.05%.

`Cc1noc(C)c1CN1CC[C@H]2OCC[C@@H](C(=O)N3CCCO3)[C@@H]2C1`: the INHIBITION is -13.8%.

Take `COc1ccc(C(=O)NS(=O)(=O)c2cncc(Br)c2)cc1OC`: the INHIBITION is -10.6%.

For `Cc1ccc([C@]2(O)CC[C@H]3CN(Cc4ccncc4)C[C@H]32)nc1`, the INHIBITION was found to be 51.35%.

With `Cc1noc(C)c1CNC1CCN(c2ccccc2OC(F)F)C1` (stereo not given), the INHIBITION worked out at -15.77%.

Consider `CC(C)c1nccn1C(C)C(=O)NC1CCN(S(C)(=O)=O)CC1` (stereo not given), for which the INHIBITION is 8.13%.

For `O=C(Nc1ccccc1)[C@H]1O[C@H](CCN2CCNCC2)CC[C@@H]1O`, the INHIBITION is given as 51.81%.
